Measurements as given in PubChem BioAssay (NCATS).
Records with an inconclusive call do not appear. Calls of active or inactive are those of the source. Calls follow the shape of the dose curve; as a rule, active = well fitted inhibition curve with a large enough effect; inconclusive = small, poorly fitted or top-dose-only effect; inactive = flat fitted curve, though single readings scatter.

Tests used:
[1] = target: Glutathione peroxidase 1 (Homo sapiens) (UniProt P07203); assay: Primary qHTS Assay for Inhibitors of Recombinant Selenoprotein Glutathione Peroxidase 1 (GPX1) (AID 1845191); settings: recombinant GPX1, GR-coupled NADPH fluorescence, 15 min; series mostly up to 48.8 µM; also: nearly all actives have a fitted effect of over 65% in size
Glutathione peroxidase 1 (Homo sapiens), sequence (P07203 whole entry, looked up): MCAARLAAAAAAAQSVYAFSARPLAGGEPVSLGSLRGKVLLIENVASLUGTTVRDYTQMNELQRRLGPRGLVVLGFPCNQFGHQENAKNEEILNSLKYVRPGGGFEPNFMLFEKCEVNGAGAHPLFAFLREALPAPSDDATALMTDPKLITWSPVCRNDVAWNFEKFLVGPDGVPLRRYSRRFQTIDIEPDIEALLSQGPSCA
Method in brief: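 10 nM GPX1 + cpd, 30 min RT; start w/ 1 mM GSH, 0.5 mM cumene hydroperoxide, 0.5 mM NADPH, 100 nM GR, 0.01% BSA; buffer 50 mM Tris-HCl pH 7.5, 2 mM EDTA, 150 mM NaCl; Fl 340/450, 0 & 15 min.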

[2] = target: Phospholipid hydroperoxide glutathione peroxidase GPX4 (Homo sapiens) (UniProt P36969); assay: Primary qHTS Assay for Inhibitors of Recombinant Selenoprotein Glutathione Peroxidase 4 (GPX4) (AID 1845192); settings: recombinant GPX4, GR-coupled NADPH fluorescence, 15 min; series mostly up to 50 µM; also: nearly all actives have a fitted effect of over 65% in size; as to activity change, negative = inhibition: % is scaled to controls: 0 for no effect and ±100 for the full control effect
Phospholipid hydroperoxide glutathione peroxidase GPX4 (Homo sapiens), sequence (P36969 whole entry, looked up): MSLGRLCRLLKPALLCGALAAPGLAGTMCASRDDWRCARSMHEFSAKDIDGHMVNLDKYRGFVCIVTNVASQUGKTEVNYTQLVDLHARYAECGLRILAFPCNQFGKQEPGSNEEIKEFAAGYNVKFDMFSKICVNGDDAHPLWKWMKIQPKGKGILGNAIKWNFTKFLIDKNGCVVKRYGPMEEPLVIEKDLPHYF
Method in brief: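 NADPH consumption, followed by fluorescence at 340/450 nm between 0 and 15 min, reports GPX4 activity via coupled glutathione reductase (100 nM). Enzyme 200 nM was pre-exposed to compound 30 min; 0.5 mM cumene hydroperoxide and 1 mM GSH served as substrates.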

[3] = target: Luciferin 4-monooxygenase (Photinus pyralis) (UniProt P08659); assay: Primary firefly luciferase (FLuc) qHTS assay for identification of artifact compounds. (AID 1845220); settings: purified firefly luciferase, luminescence, 5 min; series mostly up to 54.1 µM; also: nearly all actives have a fitted effect of over 60% in size;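 as to activity change, negative = inhibition: plate controls were DMSO vehicle for no effect and no enzyme for full effect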
Method in brief: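 FLuc 10 nM; luciferin 10 uM; ATP 10 uM; Tris-acetate pH 7.6, Mg-acetate 10 mM; 15 min RT preincubation; 5 min reaction; luminescence.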

O=C(/C=C/c1ccc(O)cc1)OCC1=C[C@@H](O)[C@@H]2C=CO[C@@H](O[C@@H]3O[C@H](CO)[C@@H](O)[C@H](O)[C@H]3O)[C@H]12
inactive: Potency [1] | Potency [2] | Potency [3]

COc1ccc(C2=CC(=O)OC2Cc2ccc(O)cc2)c(O)c1 (configuration not stated)
inactive: Potency [1] | Potency [2] | Potency [3]

CCOC(=O)N1CCC(NCCNC(=O)c2ccccc2C)CC1
inactive: Potency [1] | Potency [2] | Potency [3]

CC1=CCC2C(C)(CO)CCCC2(CO)C1CO (configuration not stated)
inactive: Potency [1] | Potency [2] | Potency [3]

CC1=CC[C@]2(C(=O)O[C@@H]3O[C@H](CO[C@@H]4O[C@H](CO)[C@@H](O[C@@H]5O[C@@H](C)[C@H](O)[C@@H](O)[C@H]5O)[C@H](O)[C@H]4O)[C@@H](O)[C@H](O)[C@H]3O)CC[C@]3(C)C(CCC4[C@@]5(C)C[C@@H](O)[C@H](O)[C@@](C)(CO)C5CC[C@]43C)C2C1C (some centres not stated)
inactive: Potency [1] | Potency [2] | activity change, negative = inhibition [3] 0.527% [at 11.6 µM]

NCCCC[C@H](NC(=O)[C@@H]1Cc2ccccc2CN1C(=O)CCC(=O)c1ccccc1)C(=O)NCC(c1ccccc1)c1ccccc1
inactive: Potency [1] | Potency [2] | Potency [3]

C=C/C=C/[C@@H]1OC[C@H](/C=C/C=C/C)[C@H]1O
inactive: Potency [1] | Potency [2] | Potency [3]

C=CC(C)(CC/C=C(\C)CC/C=C(\C)CC(O)/C=C(\C)C(=O)O)O[C@@H]1O[C@H](CO)[C@@H](O)[C@H](O)[C@H]1O[C@@H]1O[C@H](CO)[C@@H](O)[C@H](O)[C@H]1O (some centres not stated)
inactive: Potency [1] | Potency [2] | Potency [3]

CC(=O)OCC1=C[C@H](O)[C@@H]2C(C(=O)O)=CO[C@@H](O[C@@H]3O[C@H](CO)[C@@H](O)[C@H](O)[C@H]3O)[C@H]12
inactive: Potency [1] | Potency [2] | Potency [3]
